What all share (assay): log2 fold change, soluble protein after heating vs DMSO (PISA); higher = thermal stabilisation; K562 lysate, 10 uM; active = over 0.2 and 3.5 SD of the protein, either way, in both replicates (recomputed)
Compound in test [1]: NCC(=O)Nc1ccc(-n2nc(C(F)(F)F)cc2-c2ccc3c(ccc4ccccc43)c2)cc1
A digest of the protocol: (§1)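 Dounce homogenisation of K562 pellets in PBS pH 7.4 with 1 mM MgCl2 produced a crude extract, used at 1 mg/mL protein. Exposure to 10 μM compound lasted 30 min, and aliquots were then heated for 3 min across 48°C-58°C, pooled and brought to 0.5% NP-40 at 4°C. The supernatant after 21,000xg for 90 min was quantified by TMTpro 16plex LC-MS/MS with channel sums equalised. Duplicate values are given as log-two fold change in thermal stability relative to solvent controls.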

Compound in test [2]: O=C(CCCCCCC(=O)Nc1ccccc1)NO [vorinostat]
A digest of the protocol: as §1

Compound in test [3]: O=C(O)c1ccc2c(c1)nc(Nc1cccc(Cl)c1)c1ccncc12 [silmitasertib]
A digest of the protocol:
as §1

Compound in test [4]: O=C1NC(=O)C(c2cnc3ccccn23)=C1c1cn2c3c(cc(F)cc13)CN(C(=O)N1CCCCC1)CC2
A digest of the protocol: as §1

Compound in test [5]: c1cn2cc(-c3ccc4cn[nH]c4c3)nc(Nc3ccc(N4CCOCC4)cc3)c2n1 [entospletinib]
In short, it runs like this:
as §1

Targets with a hit are over-represented here; the source holds about 8,800 in all. About 0.5% of all pairs of compound and target were hits. A number with no mark means an inactive call.

UniProt P08236, sequence (P08236 whole entry, looked up): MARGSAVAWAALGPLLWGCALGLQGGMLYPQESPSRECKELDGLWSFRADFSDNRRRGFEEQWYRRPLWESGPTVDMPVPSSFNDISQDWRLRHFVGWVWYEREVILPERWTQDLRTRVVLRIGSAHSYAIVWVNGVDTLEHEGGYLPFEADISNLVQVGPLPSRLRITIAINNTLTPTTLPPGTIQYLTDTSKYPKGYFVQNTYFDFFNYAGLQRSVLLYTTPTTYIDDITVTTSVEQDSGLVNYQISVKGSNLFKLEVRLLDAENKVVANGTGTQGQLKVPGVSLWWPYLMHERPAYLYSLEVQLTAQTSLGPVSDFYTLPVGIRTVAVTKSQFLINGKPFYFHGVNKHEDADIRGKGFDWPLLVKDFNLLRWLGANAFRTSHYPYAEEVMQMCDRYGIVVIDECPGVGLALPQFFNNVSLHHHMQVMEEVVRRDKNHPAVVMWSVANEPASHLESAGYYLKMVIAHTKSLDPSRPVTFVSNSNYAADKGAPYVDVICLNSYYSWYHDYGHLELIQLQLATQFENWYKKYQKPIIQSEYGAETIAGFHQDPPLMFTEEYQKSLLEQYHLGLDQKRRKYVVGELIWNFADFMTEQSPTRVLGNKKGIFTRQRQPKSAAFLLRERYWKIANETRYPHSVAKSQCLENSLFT
UniProt P49915, sequence (P49915 whole entry, looked up): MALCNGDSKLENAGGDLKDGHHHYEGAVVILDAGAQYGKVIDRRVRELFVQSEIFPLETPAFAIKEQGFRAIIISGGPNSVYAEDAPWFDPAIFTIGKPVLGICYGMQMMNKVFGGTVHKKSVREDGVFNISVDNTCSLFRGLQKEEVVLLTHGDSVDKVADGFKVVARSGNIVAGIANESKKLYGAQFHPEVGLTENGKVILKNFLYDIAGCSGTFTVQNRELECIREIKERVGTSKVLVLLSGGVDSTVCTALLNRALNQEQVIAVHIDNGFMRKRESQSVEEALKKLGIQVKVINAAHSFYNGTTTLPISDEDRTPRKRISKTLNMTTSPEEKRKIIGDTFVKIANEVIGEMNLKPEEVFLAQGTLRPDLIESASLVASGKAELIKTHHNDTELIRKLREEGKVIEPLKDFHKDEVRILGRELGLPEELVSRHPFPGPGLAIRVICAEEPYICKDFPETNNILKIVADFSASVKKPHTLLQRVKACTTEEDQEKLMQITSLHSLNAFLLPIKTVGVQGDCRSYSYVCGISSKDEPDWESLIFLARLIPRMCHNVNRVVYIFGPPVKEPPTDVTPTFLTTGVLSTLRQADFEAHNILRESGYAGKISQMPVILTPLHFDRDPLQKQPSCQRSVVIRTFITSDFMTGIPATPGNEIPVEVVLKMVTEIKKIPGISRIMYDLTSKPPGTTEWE
UniProt Q9Y287, sequence (Q9Y287 whole entry, looked up): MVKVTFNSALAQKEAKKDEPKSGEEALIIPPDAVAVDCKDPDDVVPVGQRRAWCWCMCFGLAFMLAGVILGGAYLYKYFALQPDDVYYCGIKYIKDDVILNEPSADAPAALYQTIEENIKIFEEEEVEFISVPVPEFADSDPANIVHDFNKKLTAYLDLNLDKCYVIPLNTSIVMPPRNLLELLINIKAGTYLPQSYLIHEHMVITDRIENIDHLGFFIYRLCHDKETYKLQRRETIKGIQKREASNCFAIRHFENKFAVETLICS
UniProt P20839, sequence (P20839 whole entry, looked up): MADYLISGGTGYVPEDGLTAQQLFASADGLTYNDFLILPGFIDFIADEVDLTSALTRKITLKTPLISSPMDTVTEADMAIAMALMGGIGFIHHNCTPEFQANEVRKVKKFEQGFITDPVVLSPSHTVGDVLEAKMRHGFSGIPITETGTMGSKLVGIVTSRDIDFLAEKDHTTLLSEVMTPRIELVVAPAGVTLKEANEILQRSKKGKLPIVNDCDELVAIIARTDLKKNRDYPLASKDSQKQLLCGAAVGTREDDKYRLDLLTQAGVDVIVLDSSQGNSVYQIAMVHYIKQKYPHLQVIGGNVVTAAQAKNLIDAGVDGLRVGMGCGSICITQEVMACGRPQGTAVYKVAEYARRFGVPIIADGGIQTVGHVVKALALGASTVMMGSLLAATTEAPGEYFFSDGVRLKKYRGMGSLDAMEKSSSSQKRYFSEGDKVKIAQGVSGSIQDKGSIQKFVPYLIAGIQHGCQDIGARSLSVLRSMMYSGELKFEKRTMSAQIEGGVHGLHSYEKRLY
UniProt Q9ULR0, sequence (Q9ULR0 whole entry, looked up): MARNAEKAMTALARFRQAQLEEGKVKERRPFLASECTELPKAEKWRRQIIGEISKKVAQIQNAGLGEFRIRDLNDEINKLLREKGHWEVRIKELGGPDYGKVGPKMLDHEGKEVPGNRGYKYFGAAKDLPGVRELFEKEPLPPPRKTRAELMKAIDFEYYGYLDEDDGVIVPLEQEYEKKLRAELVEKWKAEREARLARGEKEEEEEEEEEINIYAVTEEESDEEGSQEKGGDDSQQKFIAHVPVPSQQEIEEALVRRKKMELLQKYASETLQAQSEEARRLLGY
UniProt P40939, sequence (P40939 whole entry, looked up): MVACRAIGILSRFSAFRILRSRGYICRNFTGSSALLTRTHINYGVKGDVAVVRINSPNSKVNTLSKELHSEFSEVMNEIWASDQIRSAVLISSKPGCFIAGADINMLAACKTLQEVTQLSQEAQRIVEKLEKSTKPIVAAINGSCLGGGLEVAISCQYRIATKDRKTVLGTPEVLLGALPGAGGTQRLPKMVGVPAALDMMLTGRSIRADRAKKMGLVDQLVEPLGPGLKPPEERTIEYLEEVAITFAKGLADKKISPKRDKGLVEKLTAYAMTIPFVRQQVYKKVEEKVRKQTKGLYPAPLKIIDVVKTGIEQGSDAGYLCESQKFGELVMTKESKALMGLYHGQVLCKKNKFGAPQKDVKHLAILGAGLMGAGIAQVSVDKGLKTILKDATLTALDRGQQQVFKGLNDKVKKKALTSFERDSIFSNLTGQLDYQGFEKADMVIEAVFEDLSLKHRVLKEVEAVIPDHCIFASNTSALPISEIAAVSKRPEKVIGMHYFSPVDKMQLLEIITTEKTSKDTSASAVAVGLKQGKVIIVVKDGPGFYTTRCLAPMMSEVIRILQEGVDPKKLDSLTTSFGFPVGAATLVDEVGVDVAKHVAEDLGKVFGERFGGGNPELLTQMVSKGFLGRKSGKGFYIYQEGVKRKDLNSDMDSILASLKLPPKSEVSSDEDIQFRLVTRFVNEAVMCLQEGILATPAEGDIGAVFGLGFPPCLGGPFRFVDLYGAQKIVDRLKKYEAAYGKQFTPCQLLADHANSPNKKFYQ
UniProt Q9P2X3, sequence (Q9P2X3 whole entry, looked up): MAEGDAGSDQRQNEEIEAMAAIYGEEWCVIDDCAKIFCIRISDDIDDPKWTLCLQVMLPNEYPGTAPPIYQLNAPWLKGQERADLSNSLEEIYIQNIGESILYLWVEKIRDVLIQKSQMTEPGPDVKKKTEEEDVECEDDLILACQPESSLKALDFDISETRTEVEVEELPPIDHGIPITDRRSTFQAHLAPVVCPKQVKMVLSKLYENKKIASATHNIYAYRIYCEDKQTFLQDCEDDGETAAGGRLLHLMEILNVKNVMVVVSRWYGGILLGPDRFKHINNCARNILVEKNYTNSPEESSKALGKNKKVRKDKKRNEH
UniProt O15550, sequence (O15550 whole entry, looked up): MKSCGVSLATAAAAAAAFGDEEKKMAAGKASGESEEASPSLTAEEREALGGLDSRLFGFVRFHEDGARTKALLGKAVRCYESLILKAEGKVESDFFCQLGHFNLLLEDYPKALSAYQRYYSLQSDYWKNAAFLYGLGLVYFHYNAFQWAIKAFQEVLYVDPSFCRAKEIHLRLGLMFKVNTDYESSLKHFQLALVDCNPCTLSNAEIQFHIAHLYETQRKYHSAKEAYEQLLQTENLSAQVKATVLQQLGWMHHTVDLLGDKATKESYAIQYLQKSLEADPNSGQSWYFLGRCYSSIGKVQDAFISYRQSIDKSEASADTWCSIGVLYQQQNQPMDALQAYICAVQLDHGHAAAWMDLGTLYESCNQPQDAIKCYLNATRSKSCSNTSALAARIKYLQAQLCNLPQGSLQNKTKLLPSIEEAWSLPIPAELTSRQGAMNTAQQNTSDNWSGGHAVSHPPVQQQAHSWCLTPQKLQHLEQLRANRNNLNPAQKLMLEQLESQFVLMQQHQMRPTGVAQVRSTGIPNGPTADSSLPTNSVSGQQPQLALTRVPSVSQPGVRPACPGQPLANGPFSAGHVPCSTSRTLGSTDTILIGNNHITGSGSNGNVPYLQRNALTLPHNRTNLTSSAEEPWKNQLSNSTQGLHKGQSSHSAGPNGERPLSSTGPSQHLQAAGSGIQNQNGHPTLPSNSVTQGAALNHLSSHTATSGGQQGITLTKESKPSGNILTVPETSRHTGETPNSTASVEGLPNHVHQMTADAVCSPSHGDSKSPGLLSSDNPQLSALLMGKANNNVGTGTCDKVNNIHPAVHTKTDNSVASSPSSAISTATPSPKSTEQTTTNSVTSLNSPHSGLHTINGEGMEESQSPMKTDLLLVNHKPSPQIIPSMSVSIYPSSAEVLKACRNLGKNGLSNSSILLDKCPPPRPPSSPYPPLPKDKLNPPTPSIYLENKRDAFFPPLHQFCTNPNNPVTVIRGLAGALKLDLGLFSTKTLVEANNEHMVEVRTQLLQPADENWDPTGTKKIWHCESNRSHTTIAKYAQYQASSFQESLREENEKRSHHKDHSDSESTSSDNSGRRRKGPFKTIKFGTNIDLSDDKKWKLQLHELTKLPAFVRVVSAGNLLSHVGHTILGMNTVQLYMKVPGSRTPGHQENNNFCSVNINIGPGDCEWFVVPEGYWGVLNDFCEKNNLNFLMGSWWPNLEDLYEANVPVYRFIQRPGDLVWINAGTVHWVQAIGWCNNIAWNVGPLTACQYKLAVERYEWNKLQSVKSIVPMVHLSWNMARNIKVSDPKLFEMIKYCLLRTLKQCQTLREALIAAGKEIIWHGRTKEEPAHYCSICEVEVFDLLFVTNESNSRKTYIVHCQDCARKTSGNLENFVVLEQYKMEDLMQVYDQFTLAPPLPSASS

Consider GPX4 (UniProt P36969), for which the log2 fold change in test [1] was -0.007; in test [2] it was -0.306 (active); in test [3] it was 0.017; in test [4], -0.023; in test [5], 0.037.
HADHB (UniProt P55084): the log2 fold change in test [1] was 0.047; in test [2], -0.199; in test [3] it was -0.033; in test [4], 0.269; in test [5] it was 0.063.
As for GOLPH3L (UniProt Q9H4A5), the log2 fold change is -0.061 in test [1]; -0.035 in test [2]; -0.002 in test [3]; 0.047 in test [4]; 0.048 in test [5].
Regarding HDAC6 (UniProt Q9UBN7), the log2 fold change in test [1] was -0.039; in test [2], 0.513 (active); in test [3], 0.016; in test [4], -0.047; in test [5], 0.007.
For KHDRBS1 (UniProt Q07666), the log2 fold change in test [1] was 0.005; in test [2] it was -0.583 (active); in test [3], 0.018; in test [4], 0.016; in test [5] it was 0.008.
Turning to ITM2B (UniProt Q9Y287), the log2 fold change in test [1] was -0.101; in test [2] it was 0.141; in test [3], 0.013; in test [4] it was 0.004.
Consider HADH isoform 2 (UniProt Q16836), for which the log2 fold change in test [1] was 0; in test [2], -0.029; in test [3] it was 0.005; in test [4], 0.006; in test [5], 0.022.
For GUSB (UniProt P08236), in that order: 0.021, 0.043, 0.015, -0.026 and -0.029.
Take GSK3B isoform 2 (UniProt P49841): the log2 fold change is 0.02 in test [1]; 0.253 in test [2]; 0.421 in test [3]; 0.657 in test [4]; 0.05 in test [5].
HECW2 (UniProt Q9P2P5): the log2 fold change in test [1] is -0.018; in test [2] it was -0.058; in test [3], 0.011; in test [4], -0.004; in test [5], -0.09.
As for IMPACT (UniProt Q9P2X3), the log2 fold change is 0.019 in test [1]; -0.125 in test [2]; -0.096 in test [3]; -0.082 in test [4]; -0.027 in test [5].
For the target HACE1 (UniProt Q8IYU2), the log2 fold change in test [1] was 0.183; in test [2] it was -0.126; in test [3], -0.002; in test [4], 0.084; in test [5], 0.012.
The like results for GSK3A (UniProt P49840) were, in that order, -0.019, 0.265, 0.382, 0.456 and 0.014.
Take HNRNPAB isoform 3 (UniProt Q99729): the log2 fold change in test [1] was 0.067; in test [2] it was 0.189; in test [3] it was -0.01; in test [4], 0.008; in test [5], -0.019.
Regarding ISY1 isoform 1 (UniProt Q9ULR0), the log2 fold change in test [1] was -0.163; in test [2], 0.05; in test [3], 0.032; in test [4], -0.01; in test [5], -0.02.
On to IMPDH1 isoform 6 (UniProt P20839), for which the log2 fold change was 0.029 in test [1]; -0.897 (active) in test [2]; -0.003 in test [3]; 0.004 in test [4]; 0.023 in test [5].
Take KCTD20 (UniProt Q7Z5Y7): the log2 fold change in test [1] is -0.137; in test [2], -0.323 (active); in test [3] it was 0.035; in test [4] it was 0.053; in test [5], 0.091.
For HADHA (UniProt P40939), the log2 fold change in test [1] was 0.052; in test [2], -0.159; in test [3], -0.026; in test [4] it was 0.302; in test [5], 0.027.
Consider KDM6A (UniProt O15550), for which the log2 fold change in test [1] is 0.026; in test [2], -0.299 (active); in test [3], -0.059; in test [4], -0.009; in test [5], -0.02.
On to GMPS (UniProt P49915), for which the log2 fold change in test [1] is 0.017; in test [2], -0.553 (active); in test [3], 0.028; in test [4], 0.002; in test [5] it was 0.01.
The like results for HIST2H2AA3 (UniProt Q6FI13) were, in that order, -0.056, 0.12, -0.073, 0.068 and -0.106.
Take HAUS7 isoform 2 (UniProt Q99871): the log2 fold change in test [1] was -0.091; in test [2], -0.416 (active); in test [3], -0.029; in test [4], -0.026; in test [5], -0.124.
Take INTS14 (UniProt Q96SY0): the log2 fold change was -0.008 in test [1]; -0.311 (active) in test [2]; 0.002 in test [3]; 0.023 in test [4]; 0.026 in test [5].
With KHK isoform 2 (UniProt P50053), the log2 fold change in test [1] was 0.035; in test [2], 0.045; in test [3], 0.018; in test [4], -0.053; in test [5], 0.033.

The values above are taken from the supplement of paper PMC10849652.
